Source: PubChem BioAssay AID651813 (National Center for Advancing Translational Sciences (NCATS), 2012)
Out of some 2,100 compounds screened, about 1,100 (52%) were called active. Another 27% or so got no clear call; they are omitted. Calls come from the whole dose curve; as a rule, active = well fitted inhibition curve with a large enough effect; inconclusive = small, poorly fitted or top-dose-only effect; inactive = no such curve, though single readings can be large or run the other way. The set was probably picked from earlier hits. Some of the results follow.

What follows are compounds tested against DNA dC->dU-editing enzyme APOBEC-3G (Homo sapiens) (UniProt Q9HC16) (assay: qHTS for inhibitors of Vif-A3G interactions: Cherry picks counterscreen). Settings: HeLa A3G-eYFP + Vif (tagged APOBEC3G with the HIV-1 protein that degrades it), eYFP fluorescence, 24 h.
DNA dC->dU-editing enzyme APOBEC-3G (Homo sapiens), sequence (Q9HC16 whole entry, looked up): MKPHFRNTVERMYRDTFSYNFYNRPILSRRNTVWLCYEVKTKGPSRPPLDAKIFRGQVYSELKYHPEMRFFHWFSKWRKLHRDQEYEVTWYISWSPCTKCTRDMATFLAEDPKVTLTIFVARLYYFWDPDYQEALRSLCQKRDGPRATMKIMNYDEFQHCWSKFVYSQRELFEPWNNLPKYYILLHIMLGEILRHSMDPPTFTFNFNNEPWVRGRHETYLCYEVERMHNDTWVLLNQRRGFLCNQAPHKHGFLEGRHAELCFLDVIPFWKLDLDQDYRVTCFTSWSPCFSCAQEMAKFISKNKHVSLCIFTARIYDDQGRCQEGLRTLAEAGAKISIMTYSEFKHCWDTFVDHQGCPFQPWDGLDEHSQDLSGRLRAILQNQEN
Summary of the method: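 HeLa cells stably expressing A3G-eYFP and Vif were treated for 24 h at 37 deg C with compounds at several concentrations; yellow fluorescence (Ex 488 nm, Em 500-530 nm) read by Acumen Explorer, MG132 as positive control.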
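Note: hits raise yellow fluorescence by blocking Vif-driven A3G-eYFP degradation; nearly all actives have a fitted effect of over 70% in size.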
Potency is the fitted concentration of half-maximal effect.
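Throughout, for max response: max response given as percent of control signal.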

| SMILES | Potency | max response |
| --- | --- | --- |
| N#Cc1c(C(F)(F)F)cc(-c2cccs2)nc1SCC(=O)Nc1cccc(C(F)(F)F)c1 | 20.6 µM (active) | – |
| Cc1ccc(NC(=O)/C(C#N)=C\c2ccc(-c3ccc(Cl)cc3)o2)c(C)c1 | 5.8 µM (active) | – |
| CN1/C(=C\C=C2/SC(=S)NC2=O)C(C)(C)c2ccccc21 | 3.53 µM (active) | – |
| N#C/C(N=Nc1ccccc1O)=N\Nc1ccccc1O | 16.4 µM (active) | – |
| Cc1ccc(F)c(S(=O)(=O)NC(=O)C2(C)CCN2C(=O)Cc2ccc(Cl)cc2Cl)c1 (stereo not given) | – | 13% (inactive) |
| Cc1cccc(CN2C(=O)N/C(=C/c3ccc(C)s3)C2=O)c1 | 6.27 µM (active) | – |
| O=C(CN1c2ccccc2Sc2ccccc21)NNC(=O)Nc1cccc(Cl)c1 | – | -25.9% (inactive) |
| Cc1ccc2c(c1)sc(-c1ccc(N(C)C)cc1)[n+]2C | 2.91 µM (active) | – |
| O=C(N/N=C/c1ccc2c(c1)OCO2)c1cc(-c2ccco2)nc2ccccc12 | 9.94 µM (active) | – |
| CN1CCN(c2ccc([N+](=O)[O-])cc2C(=O)c2ccc(Br)cc2)CC1 | 4.98 µM (active) | – |
| Cc1ccc(-c2nc3sc(C#N)c(N)n3c(=O)c2C#N)cc1 | 25.9 µM (active) | – |
| COc1ccc(-c2csc(-c3ccc(O)cc3)n2)cc1 | 5.59 µM (active) | – |
| O=[N+]([O-])c1ccc(/C=N/Nc2ccc3ccccc3c2)o1 | 4.98 µM (active) | – |
| O=C(OCC12CC3CC(CC(C3)C1)C2)c1ccc(NCc2cc(O)ccc2O)cc1 | – | 39.2% (inactive) |
| CC1C/C(=N\NC(N)=S)c2cc(Cl)ccc2S1 (stereo not given) | – | -16.7% (inactive) |
| COc1cc(/C=C2\C(=N)N3N=CSC3=NC2=O)cc(Br)c1OC(=O)c1ccco1 | – | 43.8% (inactive) |
| Cc1cc(/C=C2\SC(=S)N(Cc3ccco3)C2=O)c(C)n1-c1cccnc1 | 9.2 µM (active) | – |
| COc1cc2nc(SCC(=O)NCc3ccco3)n(Cc3ccc(Cl)cc3)c(=O)c2cc1OC | – | -29.6% (inactive) |
| CCOC(=S)SCC(=O)N1CCc2cc(OC)ccc2C1C1C(=O)CCCC1=O (stereo not given) | 14 µM (active) | – |
| COc1ccc2nc3ccccc3nc2c1NC(=O)c1ccc(Br)cc1 | 14.6 µM (active) | – |
| CCNC(=S)N/N=C(\C)c1ccc(N2CCOCC2)cc1 | – | -8.21% (inactive) |
| CC(C)CN(CC(C)C)S(=O)(=O)c1ccc(C(=O)Nc2sc3c(c2C(N)=O)CCN(C(C)C)C3)cc1 | 18.4 µM (active) | – |
| CC1(C)CCN2CCC(C)(C)c3c(O)ccc1c32 | 5.59 µM (active) | – |

| SMILES | Potency | max response |
| --- | --- | --- |
| CCOc1ccc(S(=O)(=O)NCc2ccccn2)cc1NC(=O)c1ccccc1 | 3.96 µM (active) | – |
| COc1cc2c(cc1OC)C1=CC(=O)C(=O)N1C(C)(C)C2 | 14 µM (active) | – |
| COc1cccc(C(=O)Nc2sc3c(c2C#N)CCN(C(C)=O)C3)c1 | 3.96 µM (active) | – |
| COc1ccccc1C1=NOC(COc2ccc3c(C)cc(=O)oc3c2)C1 (stereo not given) | 0.559 µM (active) | – |
| CN(C)c1ccc(/C=C/c2ccnc3ccc(I)cc23)cc1 | 5.17 µM (active) | – |
| CC(=O)Nc1ccc(-c2ccnc3c2CC(C)(C(=O)NCc2ccco2)O3)cc1 (stereo not given) | 7.04 µM (active) | – |
| O=C(COC(=O)c1ccc(NS(=O)(=O)c2cccs2)cc1O)NCc1ccccc1 | 4.44 µM (active) | – |
| Cc1ccnc(NC(=S)NC(=O)/C=C/c2ccco2)c1 | 6.27 µM (active) | – |
| CN(C)/C=N/C1=C(C#N)C(c2cccs2)c2ccc3ccccc3c2O1 (stereo not given) | 2.8 µM (active) | – |
| Nc1ncnc2c1ncn2[C@@H]1O[C@H](CNCc2ccc(OCc3ccccc3)cc2)[C@@H](O)[C@H]1O | 12.5 µM (active) | – |
| COc1cc(C(=O)N/N=C/C2CC=CCC2)cc(OC)c1OC (stereo not given) | – | -11.5% (inactive) |
| Cc1c(/C=N\NC(=O)c2cc3ccccc3o2)c2ccccc2n1C | 3.96 µM (active) | – |
| Cc1ccnc(N/C=C(\C#N)c2nc(-c3cccc(Br)c3)cs2)c1 | 11.2 µM (active) | – |
| CC(=O)Nc1cccc(-c2ccnc3c2CC(C(=O)NCc2cccs2)O3)c1 (stereo not given) | 2.23 µM (active) | – |
| CCOC(=O)Nc1ccc2nc(-c3cscn3)[nH]c2c1 | 8.86 µM (active) | – |
| C=CCn1c(O)c(N=NC(=O)CNC(=O)c2ccco2)c2ccccc21 | 12.5 µM (active) | – |
| O=c1cc(-c2ccccc2)[nH]c2ccccc12 | 3.14 µM (active) | – |
| CCS(=O)(=O)c1nn2c(N)c(/C=C3/C=CC(=O)C(OC)=C3)c(=O)nc2s1 | – | 52.9% (inactive) |
| CC(=O)c1c(C)[nH]c(C(=O)Nc2ccc(Cl)cc2F)c1C | – | -22.8% (inactive) |
| N#CC1=C(N)Oc2cc(N)ccc2C1c1cccc(F)c1 (stereo not given) | 4.98 µM (active) | – |
| COCCN1C(=O)/C(=C/c2ccc(N3CCCC3)cc2C)SC1=S | 4.11 µM (active) | – |
| COc1ccc2c(c1)c1nc3ccccc3nc1n2Cc1ccc(OC)c(OC)c1 | 25.9 µM (active) | – |
| COc1cc(OC)c(/C=C/c2ccc3ccccc3[n+]2C)c(OC)c1 | 20.6 µM (active) | – |

| SMILES | Potency | max response |
| --- | --- | --- |
| COc1cc(OC)c(/C=C/c2ccnc3ccccc23)c(OC)c1 | 7.31 µM (active) | – |
| Cc1cccc2cc3c(N)c(C(=O)N4CCCc5ccccc54)sc3nc12 | 9.2 µM (active) | – |
| Cc1ccccc1NCC(=O)N=Nc1c(O)[nH]c2ccc([N+](=O)[O-])cc12 | – | -0.0304% (inactive) |
| O=C(NC(=S)Nc1ccc(-c2ccccc2)cc1)c1ccccc1 | – | 2.13% (inactive) |
| COC(=O)C1=COC(C)C2CN3CCc4c([nH]c5cc(OC)c(OC)cc45)C3CC12 (stereo not given) | – | -25.2% (inactive) |
| COc1ccc(NC(=O)C2Cc3c(-c4cccc(C(C)=O)c4)ccnc3O2)cn1 (stereo not given) | 1.4 µM (active) | – |
| CCCN1CCc2c(sc(NC(=S)NC(=O)c3ccccc3)c2C#N)C1 | 14.6 µM (active) | – |
| COc1cccc(N2CC(O)=C(c3nc4ccccc4s3)C2=N)c1 | 7.9 µM (active) | – |
| CCOc1cc(C)nc(NCc2ccccc2)n1 | – | -21.7% (inactive) |
| C=CCSc1nc2sc3c(c2c(=O)n1CC)CCC3 | – | -26.5% (inactive) |
| Cc1ccc(-c2cc(NC=O)c3ncc(-c4cccc(C(=O)N(C)C)c4)n3c2)cc1 | 8.86 µM (active) | – |
| Cc1ccccc1OCC(=O)NNC(=O)Nc1ccc(Cl)cc1 | 6.27 µM (active) | – |
| COc1ccc(NC(=O)/C(C#N)=C\C=C\c2ccco2)cc1 | 14 µM (active) | – |
| CN(C)c1ccc(/C=C2\SC(N3CCCCC3)=NC2=O)cc1 | 20.6 µM (active) | – |
| NC(=O)c1ccccc1NC(=S)NC(=O)CCc1ccccc1 | 5.59 µM (active) | – |
| CC12CC3CC(C)(C1)CC(C(=O)NC(=S)N1CCOCC1)(C3)C2 | – | -26.4% (inactive) |
| COC(=O)c1c(N2C(=O)[C@H]3[C@@H](C2=O)[C@]2(C(=O)Nc4c(C)cccc42)N2CCC[C@@H]32)sc(C)c1C | 6.27 µM (active) | – |
| COc1ccc(-n2nnnc2-c2ccccc2)cc1 | 3.14 µM (active) | – |
| CCCCN(C(=O)c1ccc([N+](=O)[O-])s1)c1c(N)n(CCCC)c(=O)[nH]c1=O | – | -2.12% (inactive) |
| CCOC(=O)c1ccc(NC(=S)Nc2cccc(C)n2)cc1 | – | -9.19% (inactive) |
| N#C/C(=C\c1ccc(N2CCOCC2)o1)c1ccccc1 | 14 µM (active) | – |
| CCOc1ccc(NC(=O)N2CC=C(c3c[nH]c4ccccc34)CC2)cc1 | 18.4 µM (active) | – |
| COc1cc(C2C(C#N)=C(N)Oc3cc(O)ccc32)cc2c1OCO2 (stereo not given) | 11.2 µM (active) | – |

| SMILES | Potency | max response |
| --- | --- | --- |
| CCN1C(=O)/C(=C/C=C2\N(CC)c3cc(S(=O)(=O)N(C)C)ccc3N2c2ccccc2)SC1=S | 1.12 µM (active) | – |
| c1ccc2c(CCc3c[nH]c4ccccc34)ccnc2c1 | 16.4 µM (active) | – |
| CN(C)c1ccc(/C=N/N(CCO)C2=NS(=O)(=O)c3ccccc32)cc1 | – | -24.9% (inactive) |
| CC(=O)Nc1ccc(S(=O)(=O)N2CCSc3ccccc32)cc1 | 4.98 µM (active) | – |
| Cc1ccc(NC(=S)N/N=C2\CCCCC2C)cc1 (stereo not given) | – | -4.1% (inactive) |
| CN(C)c1ccc(/C=C/C(=O)c2ccc(O)cc2)cc1 | – | 57% (inactive) |
| COc1cc(/C=N/Nc2cc(C)nc(NS(=O)(=O)c3ccccc3)n2)ccc1O | – | -5.07% (inactive) |
| Cc1ccc(C(=O)NCCn2c(N)c(C#N)c3nc4ccccc4nc32)cc1 | 23.1 µM (active) | – |
| CCCCN(CCCC)c1ccc(/C=C/c2ccnc3ccccc23)cc1 | 16.4 µM (active) | – |
| COc1ccc(C)cc1Nc1c2c(nc3ccccc13)CCC2 | 0.886 µM (active) | – |
| COc1ccc(OC)c(S(=O)(=O)N/N=C\c2cn(CC(N)=O)c3ccccc23)c1 | 15.8 µM (active) | – |
| Cc1ccsc1/C=N\NC(=O)c1n[nH]c2c1CCC2 | 7.04 µM (active) | – |
| Cc1ccc(C(=O)c2cc([N+](=O)[O-])ccc2N2CCOCC2)cc1C | 0.994 µM (active) | – |
| CCOc1cc(/C=C(/C#N)C(=O)Nc2ccc(O)cc2)cc(Br)c1O | 17.7 µM (active) | – |
| CCS(=O)(=O)N1N=C(c2ccc(C)cc2)CC1c1cc2ccc(OC)cc2nc1Cl (stereo not given) | – | -6.38% (inactive) |
| COc1cc(OC)cc(C(=O)Nc2ccc(N3CCN(C(=O)c4cccs4)CC3)cc2)c1 | 6.27 µM (active) | – |
| O=C(NC(=S)N1CCN(c2ccccn2)CC1)c1ccccc1 | – | -0.54% (inactive) |
| CCCOc1ccc(C(=O)Nc2cccc(NC(=O)c3ccc(Cl)cc3Cl)c2)cc1 | 16.4 µM (active) | – |
| COc1ccc2nccc(/C=C/c3ccc(N(C)C)cc3)c2c1 | 18.4 µM (active) | – |
| COc1ccc2c(C)cc(SCC#N)nc2c1 | 18.4 µM (active) | – |
| COc1cc(CCC(=O)Nc2nnc(C)s2)cc(OC)c1OC | 8.86 µM (active) | – |
